Results with a measured potency or affinity are listed apart. Active and inactive are the calls of the source. No rule for the calls is given here.

The test in a line: HepG2 cell cytotoxicity, cytotoxicity control, set 4 (AID 504910). The settings on record: series mostly up to 50 µM.
With `Nc1cc(=O)[nH]c(SCC(=O)NC2CCCCC2)n1`, the compound was called inactive. For `CCC(Sc1nc2ccccc2c(=O)[nH]1)C(=O)NC1CCCCC1` (stereo not given), the compound was called inactive.

In the case of `CN(C)C(=O)CSc1nc2ccccc2c(=O)[nH]1`, the compound was called inactive. On to `NC(=O)CSc1nc2ccccc2c(=O)[nH]1`, for which the result was inactive. Consider `O=c1[nH]c(SCc2ccccc2Cl)nc2c1CCCC2`, for which the call was inactive. As for `Cc1cccc(/C=C/C(=O)c2ccc([N+](=O)[O-])o2)c1`, the entry is “inactive”; as for `COc1c(N2CCNC(C)C2)c(F)cc2c(=O)c(C(=O)O)cn(C3CC3)c12` (stereo not given), “inactive”; as for `CCC(Sc1nc2c(c(=O)[nH]1)CCC2)C(=O)Nc1cccc(OC)c1` (stereo not given), “inactive”. With `CC1CCN(C(=O)C2CCN(c3nnc(-n4cccc4)s3)CC2)CC1`, the result was inactive.

With `COc1cccc(NC(=O)CSc2nc3ccccc3c(=O)[nH]2)c1`, the call was inactive. Regarding `NNC(=O)c1ccncc1`, the outcome was inactive. As for `Cc1cc(C)n2nc(N)c(N=Nc3ccccc3)c2n1`, the entry is “inactive”; as for `Cn1c(SCC(=O)NC2CCCCC2)nc2ccccc2c1=O`, “inactive”; as for `O=C(CSc1nc2c(c(=O)[nH]1)CCC2)NC1CCCCC1`, “inactive”. As for `Cc1cc(=O)[nH]c(SCC(=O)NC2CCCCC2)n1`, the entry is “inactive”. For `Cc1nc(SCc2ccccc2Cl)[nH]c(=O)c1C`, the outcome was inactive. As for `Cc1c[nH]c(=S)[nH]c1=O`, the entry is “inactive”. Turning to `O=C(CSc1nc2ccccc2c(=O)[nH]1)NC1CCCCC1`, the compound was called inactive. With `Cc1nc(SCC(=O)NC2CCCC2)[nH]c(=O)c1C`, the compound was classed as inactive. Turning to `CC(C)CCNC(=O)CSc1nc2ccccc2c(=O)[nH]1`, the call was inactive.

For the compound `Cc1nc(SCC(=O)NCCC(C)C)[nH]c(=O)c1C`, the outcome was inactive. For the compound `O=c1[nH]c(=S)[nH]c2ccccc12`, the compound was classed as inactive. As for `Cc1cnc(SCC(=O)NC2CCCCC2)[nH]c1=O`, the entry is “inactive”; as for `CCCc1cc(C(N)=S)ccn1`, “inactive”; as for `COc1ccc(NC(=O)CSc2nc3ccccc3c(=O)[nH]2)cc1`, “inactive”.

Turning to `CCC(Sc1nc2ccccc2c(=O)[nH]1)C(=O)Nc1cccc(OC)c1` (stereo not given), the result was inactive.

As to `CC[N+](C)(CC)CCCCOc1ccc2c(c1)C(=O)c1cc(OCCCC[N+](C)(CC)CC)ccc1-2`, the compound was classed as inactive. As for `CNC(=O)CSc1nc2ccccc2c(=O)[nH]1`, the outcome was inactive. With `Cc1cc(=O)[nH]c(=S)[nH]1`, the result was inactive. Turning to `O=C(CSc1nc2c(c(=O)[nH]1)CCCC2)NC1CCCCC1`, the result was inactive.

These data come from PubChem BioAssay AID504910 (Southern Research Specialized Biocontainment Screening …, 2011).
